Screens deposited in PubChem BioAssay by National Center for Advancing Translational Sciences (NCATS).
DRD3 agonist: activates the human D3 dopamine receptor; max activation, %; P35462; hit rate 0.58% among 410,000; AID 652048; D3R DiscoveRx beta-arrestin cells, luminescence, 90 min; in the data active means max activation above about 30%
Target sequence (P35462 whole entry, looked up): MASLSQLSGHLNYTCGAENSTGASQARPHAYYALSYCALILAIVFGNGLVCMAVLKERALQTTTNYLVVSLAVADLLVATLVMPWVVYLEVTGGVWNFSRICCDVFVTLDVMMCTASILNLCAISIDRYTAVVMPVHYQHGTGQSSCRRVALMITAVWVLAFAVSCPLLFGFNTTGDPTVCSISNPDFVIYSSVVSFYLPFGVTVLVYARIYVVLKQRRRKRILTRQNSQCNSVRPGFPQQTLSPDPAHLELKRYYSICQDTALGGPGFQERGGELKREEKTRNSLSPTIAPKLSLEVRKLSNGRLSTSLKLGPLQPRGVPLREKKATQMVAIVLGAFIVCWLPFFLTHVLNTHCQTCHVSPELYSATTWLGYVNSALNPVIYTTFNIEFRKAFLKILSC
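Agonist-mode cell screen: cells plated at 1500/well and incubated overnight at 37 °C, then exposed to library compounds for 90 min at 37 °C. Detection reagent was added for 30–60 min at room temperature, and luminescence was read.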
IDH1 R132H inh: inhibitors of human mutant IDH1 R132H | O75874 | IDH1-R132H enzyme, NADPH consumption, diaphorase/resazurin fluorescence | Potency, µM (series often up to 76.6 µM), most hits filed as inhibitors | hit rate 0.093% among 390,000; further: nearly all actives have a fitted effect of over 65% in size
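IDH1-R132H (0.5 ug/mL dispensed) in pH 7.5 Tris buffer was preincubated 30 min with compound, then given a substrate mix of 0.016 mM NADPH and 2 mM alpha-KG for 80 min at room temperature; remaining NADPH was read by diaphorase/resazurin fluorescence.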
D3 antag: antagonists of human D3 dopamine receptor; hit rate 2.5% among 360,000; D3R cells, DiscoveRx beta-arrestin luminescence, antagonist mode; stronger effect = lower value; max response, negative = inhibition, %; P35462; in the data active means max response below about -50%; inconclusive means no clear call, values can overlap the other calls
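Cells plated overnight at 1500 cells/well, then exposed to library compounds with dopamine controls for 90 minutes at 37 degrees C. DiscoveRx reagent added for 30–60 minutes at room temperature; luminescence read, quantitative HTS format.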
Integrin act MD: activators of alpha7 integrin expression for muscular dystrophy. alpha7betagal myoblasts, beta-gal FDG fluorescence, 48 h. AID 624291. Potency, µM (series often up to 38.3 µM), hits mostly activators. hit rate 0.064% among 350,000; further: nearly all actives have a fitted effect of over 60% in size
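alpha7betagal+/- myoblasts (passage 13, 250/well) treated 48 h at 37C with compounds at 1:260 dilution of DMSO stock. Lysed, then beta-galactosidase activity read as FDG fluorescence (ex 480/em 540) after 30 min, with pre-read for autofluorescence.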
B2AR arrestin: agonists driving beta-arrestin recruitment to human beta2-adrenergic receptor; beta-arrestin recruitment to beta2AR, cell-based reporter; Potency, µM (highest dose often 46.1 µM), hits mostly activators; hit rate 0.02% among 330,000; AID 492947; further: nearly all actives have a fitted effect of over 65% in size
Of the large screens only hits and unclear results are named; the others gave an inactive call; ! = not confirmed by another sample. In the library only some 2.9% were active in any assay of this set; here they are far more common. Unless noted, the call rests on the fitted dose curve; in most records, active means well fitted curve in the direction sought with a large enough effect; inconclusive means small, poorly fitted or top-dose-only effect, or another doubt; inactive means no such curve, though single readings can be large; an effect the other way counts as inactive or inconclusive.

CCn1c(N2CCN(S(=O)(=O)c3ccccc3C(F)(F)F)CC2)nc2ccccc21	DRD3 agonist 32
Cc1ccc(-c2cc(C(F)(F)F)n3nc(C(=O)N4CCN5CCCC5C4)cc3n2)cc1 (configuration not stated)	none
CCOc1ccc(NC(=O)CN(C)Cc2ccc3c(c2)OCO3)cc1S(=O)(=O)N1CCCC1	D3 antag -68
CCCCN(CC)CCCNC(=O)c1cc2c(-c3ccc(OC)c(OC)c3)nn(C)c2s1	D3 antag -98
CN(Cc1ccc(OCC(O)CN2CCCCC2)cc1)Cc1ccnc2ccccc12 (configuration not stated)	D3 antag inconclusive
CC(Cc1cccnc1)NC(=O)c1cc(COc2ccc(F)cc2Cl)on1 (configuration not stated)	none
COCCNC(=O)c1cc2c(-c3ccccc3F)nn(C)c2s1	none
COc1ccc(-c2csc3nc(-c4cccnc4)nc(N4CCC(C(N)=O)CC4)c23)cc1OC	IDH1 R132H inh inconclusive, Integrin act MD inconclusive
C[C@@H]1C/C=C/C=C/C=C/C=C/[C@H](O[C@@H]2O[C@H](C)[C@@H](O)[C@H](N)[C@@H]2O)C[C@@H]2O[C@](O)(C[C@@H](O)C[C@H]3O[C@@H]3/C=C/C(=O)O1)C[C@H](O)[C@H]2C(=O)O	none (no result: IDH1 R132H inh, D3 antag, Integrin act MD, B2AR arrestin)
O=C1CCCCC1C(O)c1ccc(Cl)cc1 (configuration not stated)	none (no result: DRD3 agonist, IDH1 R132H inh, D3 antag, Integrin act MD)
NCC[C@H](O)C(=O)N[C@@H]1C[C@H](N)[C@@H](O[C@H]2O[C@H](CN)CC[C@H]2N)[C@H](O)[C@H]1O[C@H]1O[C@H](CO)[C@@H](O)[C@H](N)[C@H]1O	none (no result: IDH1 R132H inh, D3 antag, Integrin act MD, B2AR arrestin)
CC1CCN(C(=O)c2[nH]cnc2C(=O)N[C@@H](C)C(=O)OC(C)(C)C)CC1	D3 antag -52
C=C[C@]1(C)C[C@@H](OC(=O)CO)[C@]2(C)[C@H](C)CC[C@]3(CCC(=O)[C@H]32)[C@@H](C)[C@@H]1O	none (no result: IDH1 R132H inh, D3 antag, Integrin act MD, B2AR arrestin)
CCOc1ccc(-c2[nH]nc3c2C(c2cccnc2)C(C#N)=C(N)O3)cc1 (configuration not stated)	D3 antag -51
CC(C)CN1C(=O)C(=O)N(CC(=O)NCc2ccc3c(c2)OCO3)C1=O	D3 antag -52
Cc1ccc(CNc2ncnc(N)c2[N+](=O)[O-])cc1	Integrin act MD 10µM
COC(=O)c1sccc1NC(=O)COc1ccc(C)cc1	D3 antag -75
COC(=O)c1ccc(NC(=O)C(=O)c2c[nH]c3ccccc23)cc1	none
Cc1ccc2c(c1)C(CCN)C(=O)N2Cc1ccccc1 (configuration not stated)	D3 antag -106
CC(=O)Nc1ccc2c(c1)nc(CCN1CCN(c3ccccn3)CC1)n2C	none
O=C(CN1CCOCC1)NCc1cc([N+](=O)[O-])ccc1O	Integrin act MD 13µM
CCN1CCN(CCn2c(=S)[nH]c3ccccc3c2=O)CC1	D3 antag -61.7
Cc1ccc(S(=O)(=O)/N=C(/NC(=S)Nc2cccc(C)c2)c2ccccc2)cc1	none
C=CCc1c(C)nc(C)nc1N/N=C/c1ccccc1O	D3 antag -113
CC1COCC(C)N1C1=C(Cl)C(=O)c2ccccc2C1=O (configuration not stated)	D3 antag -58 (no result: B2AR arrestin)
CC1CCN(c2c(NCC3CCC(C(=O)NCc4ccccc4)CC3)c(=O)c2=O)CC1 (configuration not stated)	D3 antag -61
Cc1ccc(NC(=O)CN(C)C(=O)C(Sc2ccccc2)c2ccccc2)cc1 (configuration not stated)	none
CCOC(=O)C1=CN(Cc2cccc(F)c2)S(=O)(=O)NC1c1cccc(OC)c1 (configuration not stated)	none
COC(=O)/C=C1\S/C(=N/NC(=O)c2ccccc2)NC1=O	D3 antag -64.7
CCOc1ccc2nc(N3CCCC(C(=O)N4CCN(CC)CC4)C3)sc2c1 (configuration not stated)	D3 antag -64.7
Cc1ccc(S(=O)(=O)N2CCOCC2)cc1C(=O)OCc1nnc(-c2ccccc2)o1	none
Cc1ccc(Cl)cc1N1CCN(C(=O)c2ccc3c(c2)N(Cc2ccccc2)CCS3)CC1	none (no result: D3 antag, Integrin act MD, B2AR arrestin)
Cc1ccc2c(c1)sc(C)[n+]2CCCS(=O)(=O)[O-]	D3 antag -85.6
CCc1cccc2c(-c3ccccc3)nc(SCC(=O)Nc3ccccc3)nc12	none (no result: D3 antag, Integrin act MD, B2AR arrestin)
O=C(OCc1nnc(-c2ccccc2)o1)c1ccc(S(=O)(=O)NCc2ccco2)cc1	D3 antag -78.3
COc1ccc(OCc2nnc(SCC(=O)NNC(=O)c3ccc(C)cc3)n2C)cc1	D3 antag -118
CCOC(=O)CCN(Cc1ccccc1)S(=O)(=O)c1csc(C(N)=O)c1	none
O=C(Cc1ccccc1)Nc1nnc(-c2ccco2)s1	none
CC(Oc1ccc2c3c(c(=O)oc2c1)CCC3)C(=O)NCC1CCC(C(=O)O)CC1 (configuration not stated)	DRD3 agonist 43.1
COC(=O)c1ccc(C)c(NC(=O)c2ccc(CN3CCc4ccccc4C3)cc2)c1	D3 antag -92.2
Cc1nn(CC(=O)Nc2ccc(Br)cc2F)c(=O)c2cccn12	none
CSc1nnc(CCNS(=O)(=O)c2ccc(Br)cc2)n1C	none
Cc1[nH]c2ccccc2c1C(=O)CSc1nc2ncc(Cl)cc2[nH]1	D3 antag -60.8
O=C1C(SCCO)=C(SCCO)C(=O)c2ccccc21	D3 antag -136.4 (no result: Integrin act MD)
CCc1ccccc1NC(=S)NC1CC2CCC(C1)N2Cc1ccco1 (configuration not stated)	D3 antag -53
Cc1cccc(C)c1N1CCN(CCn2c(=S)[nH]c3ccccc3c2=O)CC1	D3 antag -68.8
Cc1ccc(C)c(N2CCN(CCCNC(=O)c3ccc4nc(CCc5ccccc5)oc4c3)CC2)c1	none (no result: D3 antag, Integrin act MD, B2AR arrestin)
CSc1ccc(CCNC(=O)CCn2c(=O)c3cccn3c3cccnc32)cc1	none (no result: D3 antag, Integrin act MD, B2AR arrestin)
O=C(CSc1ccc(C(F)(F)F)cn1)Nc1ccccc1	none
COc1ccc(N2CCN(S(=O)(=O)c3ccc4c(c3)C(C(C)C)C(=O)N4)CC2)cc1 (configuration not stated)	none (no result: D3 antag, Integrin act MD, B2AR arrestin)
O=C1COc2ccc(-c3cc(-c4ccc(Cl)cc4)c4c(n3)-c3ccccc3OC4)cc2N1	none (no result: D3 antag, Integrin act MD, B2AR arrestin)
CCCCNc1c(-c2cccc(-c3ccc(OC)cc3)c2)nc2cc(C)ccn12	none
CCCCCCn1nc(C(=O)OCC(=O)c2c(N)n(C)c(=O)n(C)c2=O)c2ccccc2c1=O	DRD3 agonist 32.0
Cc1cccc(NC(=S)N/C(=N/S(=O)(=O)c2ccccc2)c2ccccc2)c1	D3 antag -61!
FC(F)(F)c1ccc(C2Nc3cccc4cccc(c34)N2)cc1	none
CCCNC(=O)c1c(O)c2c([nH]c1=O)CCCC2	none
O=C(O)c1ccc(-n2c(-c3cc(-c4ccco4)[nH]n3)n[nH]c2=S)cc1	D3 antag -90.7
Cc1c(C(=O)NCc2ccc(F)cc2)oc2ccc(S(=O)(=O)N3CCCCC3)cc12	none (no result: D3 antag, Integrin act MD, B2AR arrestin)
CO[C@H]1C[C@@H]2CC[C@@H](C)[C@@](O)(O2)C(=O)C(=O)N2CCCC[C@H]2C(=O)O[C@H]([C@H](C)C[C@@H]2CC[C@@H](O)[C@H](OC)C2)CC(=O)[C@H](C)C=C(C)[C@@H](O)[C@@H](OC)C(=O)[C@H](C)C[C@H](C)/C=C/C=CC=C1C	none (no result: IDH1 R132H inh, D3 antag, Integrin act MD, B2AR arrestin)
CSc1ccc(CN2CCC(C)(Oc3ccccc3)C2)cc1 (configuration not stated)	D3 antag -97 (no result: IDH1 R132H inh, Integrin act MD, B2AR arrestin)
COc1cc(S(=O)(=O)N2CCN(Cc3ccc4c(c3)OCO4)CC2)c(C)cc1C	none
CC1CCN(CCCn2c(=S)[nH]c3ccccc3c2=O)CC1	none
COc1cc(/C=N/n2c(-c3cc(C)[nH]n3)n[nH]c2=S)cc(OC)c1OC	D3 antag -51
CCN1C(=O)[C@H]2[C@@H](c3ccc(C)cc3)N3C(=O)N(c4ccc(OC)cc4)C(=O)[C@@]3(CC)[C@H]2C1=O	DRD3 agonist 46
